CYP2C9 inh – human CYP2C9 inhibition | CYP2C9 Supersomes, luciferin-H conversion, luminescence | inhibition, % at 5 µM | actives 20% (n = 96,000);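 active means blocking of liver enzyme CYP2C9 beyond about 50% at 5 µM, limit read from the data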
Target sequence (P11712 whole entry, looked up): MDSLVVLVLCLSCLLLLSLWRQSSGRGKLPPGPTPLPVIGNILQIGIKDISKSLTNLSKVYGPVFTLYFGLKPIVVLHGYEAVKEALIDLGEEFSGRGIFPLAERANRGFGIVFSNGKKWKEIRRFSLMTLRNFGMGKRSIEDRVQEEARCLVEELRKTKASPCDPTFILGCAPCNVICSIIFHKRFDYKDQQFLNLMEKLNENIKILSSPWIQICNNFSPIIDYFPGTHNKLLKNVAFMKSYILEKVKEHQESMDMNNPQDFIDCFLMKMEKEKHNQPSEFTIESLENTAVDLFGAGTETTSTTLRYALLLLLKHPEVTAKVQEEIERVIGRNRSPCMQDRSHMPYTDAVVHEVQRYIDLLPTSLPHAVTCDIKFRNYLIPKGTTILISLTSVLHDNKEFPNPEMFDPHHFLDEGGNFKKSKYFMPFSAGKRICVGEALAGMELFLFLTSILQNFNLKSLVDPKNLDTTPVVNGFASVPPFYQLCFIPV
CYP2C19 act – increases human CYP2C19 enzyme activity | P33261 | recombinant CYP2C19, luciferin-H EGE luminescence; hits give high values; 0 = fully inhibited enzyme, 1 = untreated enzyme | activation factor at 5 µM | 96,000 tested, under 10 active | AID 1025;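 active means activation factor of at least 2 at 5 µM in the primary screen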
PLAP act – activators of human placental alkaline phosphatase; P05187; purified PLAP enzyme, luminescent substrate read-out; hits give high values; activation fold at 20 µM; actives 1.2% (n = 96,000); in the data active means activation fold above about 2
CYP2C19 inh – human CYP2C19 inhibition; P33261; CYP2C19 Supersomes, luciferin-H EGE luminescence, 30 min; inhibition, % at 5 µM; actives 21% (n = 96,000); AID 778;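 active means CYP2C19 inhibition above a set limit at 5 µM in the primary screen, cut at about 50% in these data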
CYP2C9 activ – activators of human CYP2C9 | actives 1.4% (n = 96,000) | P11712 | recombinant CYP2C9, luciferin-H conversion, luminescence; hits give high values; factor 1 = untreated enzyme, 0 = blocked | AID 1024 | activation factor at 5 µM;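 active means activation factor of 2 or more for CYP2C9 at a 5 µM dose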
Of the large screens only hits and unclear results are named; the others gave an inactive call. An excerpt weighted towards active compounds, which were near 31% of everything screened.

CN(C)NC1CCS(=O)(=O)C1 (stereo not drawn)	none
Cc1sc2nc(CSc3nnc(Cc4cccs4)n3C3CCCCC3)[nH]c(=O)c2c1C	none
O=C(CCNS(=O)(=O)c1cccs1)NCc1ccco1	none
Cc1csc(SCC(=O)c2c(N)n(CC(C)C)c(=O)n(C)c2=O)n1	none
CCOC(=O)c1c(C)c(C(=O)Nc2cc(OC)ccc2OC)c(C)n1CC	CYP2C19 inh 61
O=C(CCc1ccccc1)Nc1nc2nc(-c3ccccc3)cc(=O)n2[nH]1	none
CCCOc1ccc(CC(=O)NCC2(c3ccccc3)CCOCC2)cc1OC	none
CCCn1ncc(OC)c(Cl)c1=O	none
Cc1c(C(=O)NCCCN2CCCC2=O)oc2ccccc12	none
COc1ccc(CCN2C(=O)c3[nH]nc(-c4ccccc4O)c3C2c2ccccc2)cc1OC (stereo not drawn)	none
C=CCSc1nnc(NC(=O)CSc2nnc(C)s2)s1	none
COc1ccc(C(=O)Nc2ccncc2)cc1OC	CYP2C19 inh 57
COc1ccc(NC(=O)COc2nc(N(C)C)nc(N(C)C)n2)cc1	none
O=C(COC(=O)Cc1ccsc1)NCC12CC3CC(CC(C3)C1)C2	CYP2C19 inh 58.9
CCn1c(NCc2ccc3c(c2)OCO3)nc2ccccc21	CYP2C19 inh 73.4
O=C(N/N=C/c1cc([N+](=O)[O-])ccc1Cl)c1ccc2nc[nH]c2c1	none
CCc1nc2ccc(C)cc2c(C(=O)Oc2cccc3cccnc23)c1C	CYP2C9 inh 51
CC1Cc2ccccc2N1C(=O)CSc1nnnn1C(C)C (stereo not drawn)	CYP2C9 inh 51.7
COC(=O)c1ccc(O)c(Sc2cc(C(=O)OC)ccc2O)c1	CYP2C9 inh 100, CYP2C19 inh 88
O=C(O)c1cccc(Nc2ncnc3ccccc23)c1	none
COC(=O)Cc1[nH]nc2c1C(c1c[nH]c3ccccc13)C(C#N)=C(N)O2 (stereo not drawn)	CYP2C19 inh 51.8
COCCCNC(=O)CN(Cc1ccc(Cl)cc1)S(C)(=O)=O	CYP2C19 inh 58.3
Cc1ccc(N2CC(c3nc4ccccc4n3C)CC2=O)cc1C (stereo not drawn)	none
COc1ccc2sc3ccccc3c(=O)c2c1	none
Cc1c(CN(C)CCc2ccccc2)c(=O)n(-c2ccccc2)n1C	none
CCOC(=O)C(=O)/C(=C\N(C)C)c1onc(-c2c(Cl)cccc2Cl)c1C(=O)OC	CYP2C9 inh 91, CYP2C19 inh 55
O=C(CSc1nnnn1-c1ccc2c(c1)OCCO2)c1cccc2c1OCCO2	CYP2C19 inh 71.1
COc1cccc(N2CCN(CC(=O)Nc3nnc(-c4ccccc4)s3)CC2)c1	CYP2C9 inh 78.0, PLAP act 2, CYP2C19 inh 50.4
C=CCSc1nnc2nc3c(nn12)c1cc(C)ccc1n3CC=C	CYP2C9 inh 56
O=C(CNC1=NCCC1)c1ccc2c(c1)OCCO2	none
O=C(Nc1ccccc1Cl)N1CCN(c2ncccn2)CC1	CYP2C19 inh 85.4
Cc1cc(-c2cccs2)n[nH]1	none
O=C1c2ccccc2S(=O)(=O)N1CCOc1ccccc1	CYP2C19 inh 98
Cc1cc(C)c2c(N)c(C(=O)N3CCN(c4ncccn4)CC3)sc2n1	CYP2C19 inh 50
CN1CCN(c2nc3c(c(=O)n(C)c(=O)n3C)n2Cc2cccc3ccccc23)CC1	none
Cc1ccccc1OCCN1C(=O)c2ccccc2C1=O	none
COC(=O)c1[nH]c2c(c1C)C(=O)CC(c1cccs1)C2 (stereo not drawn)	none
Cc1nc2ncnn2c(C)c1CCC(=O)Nc1ccc(S(=O)(=O)N2CCCCCC2)cc1	CYP2C9 inh 69
CCOC(=O)c1ccccc1NS(=O)(=O)c1ccc(C)cc1	CYP2C19 inh 59.7
Nc1nc(-c2cccnc2)nn1C(=O)COc1ccccc1	none
CCOC(=O)c1cccc(S(=O)(=O)N(CCO)Cc2cc3cc(OC)ccc3[nH]c2=O)c1	CYP2C19 inh 56
CS(=O)(=O)N1CCCC(c2nc(-c3ccc(S(=O)(=O)NCc4ccccc4)cc3)no2)C1 (stereo not drawn)	none
CCc1ccc(OCCNC(=O)c2ccccc2SCc2ccc(F)cc2)cc1	CYP2C9 inh 50, CYP2C19 inh 51
CCc1ccc(C(=O)N2CCC(c3nc4ccccc4s3)CC2)cc1	CYP2C9 inh 76
CCCOc1ccc(OCCOCCN2CCc3ccccc3C2)cc1	CYP2C19 inh 52
O=C(CSc1nc2ccccc2n1CC(=O)NCc1ccccc1)NCc1ccco1	CYP2C9 inh 82, CYP2C19 inh 79
CCOc1ccc(C(=O)N/N=C/c2ccc(-c3ccc(S(=O)(=O)Nc4ncccn4)cc3)o2)cc1	CYP2C9 inh 72, PLAP act 2.1
CCOC(=O)Cc1nnc2c(Nc3ccccc3F)nc3nonc3n12	none
COn1c(SCC(N)=O)nc2ccccc2c1=O	none
COc1ccc(-c2cc(=O)oc3cc(OCc4nn[nH]n4)ccc23)cc1	CYP2C9 inh 76.0
CCC(C)N1C(=O)CCC1C(=O)N1CCN(c2ccccc2F)CC1 (stereo not drawn)	none
Cc1cccc(CS(=O)(=O)Cc2ccc(C(=O)NCc3cccnc3)o2)c1	CYP2C19 inh 82.0
O=C(O)CCC(=O)Nc1ccc(-c2nnc(-c3ccco3)o2)cc1	none
O=C(CN1CCOCC1)Nc1nc(-c2ccc3c(c2)CCN3S(=O)(=O)c2ccccc2)cs1	CYP2C9 inh 86, PLAP act 2, CYP2C19 inh 68
Cn1cc(CC(=O)Nc2cccc(C#N)c2)c2ccccc21	CYP2C9 activ 3.1
C=CCn1c(SCC(=O)Nc2sccc2C(N)=O)nc2ccc(Cl)cc2c1=O	none
C=CCn1c(=O)c2ccccc2n2c(SCC(=O)NCCc3ccccc3)nnc12	CYP2C19 inh 51
COC(/C=C/Nc1ccc(C)c(C)c1)=C(C#N)C#N	none
CC1(C)CC(=O)C=C(NCCN2CCN(C(=O)Nc3ccc(Cl)cc3)CC2)C1	none
COc1ccc(Cc2nn3c(Cn4nnc5ccccc54)nnc3s2)cc1	CYP2C9 inh 79, CYP2C19 inh 87
Cc1ccc(CNc2ncc(-c3ccc4c(c3)OCO4)n2C)cc1	CYP2C9 inh 74.4, CYP2C19 inh 68.6 (no result: PLAP act)
Cc1ccc(S(=O)(=O)NNC(=O)CCC(=O)Nc2ccccc2)cc1	none
Cc1ccccc1NC(=O)c1cc(S(=O)(=O)N2CCCCC2)cs1	CYP2C9 inh 51.1
O=C(CS(=O)(=O)Cc1ccccc1)N1CCc2ccccc21	CYP2C9 activ 2.1
CC(=O)N1CCc2cc(S(=O)(=O)NCCC(=O)NC3CCN(Cc4ccccc4)CC3)ccc21	none
Cc1cc(C)c(C(N)=O)c(SCC(=O)c2ccc(Cl)cc2)n1	none
CC(=O)N1CCc2cc(S(=O)(=O)NCCCN3CCN(Cc4ccccc4)CC3)ccc21	CYP2C19 inh 52.5
CCOC(=O)Cc1csc(NC(=O)CN(C)S(=O)(=O)c2cccc3cccnc23)n1	CYP2C9 inh 91.7, CYP2C19 inh 89.6
CCOC(=O)C(C)Oc1cccc2c(=O)n(CC(=O)N3CCN(C(=O)OCC)CC3)ccc12 (stereo not drawn)	none
Cc1ccc(Nc2nc(N)nc(CN3CCN(c4ccccc4F)CC3)n2)cc1	none

High-throughput results from PubChem.
